Here are results for four molecules from PubChem BioAssay AID686952 (The Scripps Research Institute Molecular Screening Center, 2013).

Out of some 3,200 compounds screened, about 2,600 (81%) were called active.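 Rule for the calls: active = activation above the all-compound mean plus 3 SD, ignoring values outside control-based bounds (cut at about 4.8% in these data); inactive = the rest.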 So high a share suggests a set chosen from earlier hits. Only a sample is shown.

This test in a line: apparent activators from fluorescence artefacts, no enzyme – biochemical, fluorescence intensity, high throughput, artefact control for kallikrein-7 zymogen activator project (AID 686952).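 Note: value is the 4 h activation minus the activation read at time zero.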 The following applies: EDANS-DABCYL substrate fluorescence interference, 4 h, at 7 µM, active compounds read high.
`Cc1nc2ccc(N3CCN(C)CC3)cc2nc1C`: the activation was 13.9% (active).

Take `COc1cccc(-c2nc3ccc(N4CCN(C)CC4)cc3[nH]2)c1`: the activation is 65.7% (active).

Consider `CCOC(=O)c1c(N)n(CCN2CCOCC2)c2nc3ccccc3nc12`, for which the activation is 31.4% (active).

`CCOc1ccc(-c2cc(C)[n+](CCN(CC)CC)c(-c3ccc(OCC)cc3)c2)cc1`: the activation is 37.3% (active).
